Records with an inconclusive call do not appear. A call without a number means that no potency is given here. A number with no mark means an inactive call. Activity calls are given as the source filed them. The call rests on the fitted dose curve; in most records, active means well fitted inhibition curve with a large enough effect; inconclusive means small, poorly fitted or top-dose-only effect; inactive means flat fitted curve, though single readings scatter. Starred links: 1 amine or outer side, 2 acyl side, 3 side chain; linkers in the order of their positions; H or OH if unused. Positions of bridges follow the written chain, without caps; N, C: chain ends. Non-standard residues stand in square brackets, D forms with d. Residues, ends and D or L forms follow the SMILES beside them. Chains are numbered I, II in the order given. Actinocin(9to1) = Cc1c2oc3c(C)ccc(C(=O)[*:1])c3nc-2c(C(=O)[*:2])c(N)c1=O; NMeV = CN[CH](C(=O)O)C(C)C; Sar = CNCC(=O)O
Assays:
KB-3-1 = assay: Cytotoxic Profiling of Annotated Libraries Using Quantitative High-Throughput Screening (AID 1296008); conditions: Five cell lines viability, CellTiter-Glo ATP luminescence, 48-72 h; max response: stronger effect = lower value
Summary of the method: (§1)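 Cytotoxicity was measured as CellTiter-Glo ATP luminescence, read after 10 min at room temperature. Compound treatment of the cells lasted 48 or 72 hr at 37 degrees Celsius in a qHTS format.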

NIH3T3 [1] = assay: as above; conditions: Five cell lines viability, CellTiter-Glo ATP luminescence, 48-72 h; max response: stronger effect = lower value
Summary of the method: as §1

MCC-13 = assay: qHTS assay to identify novel small-molecules to repurpose for Merkel cell carcinoma treatment (AID 1296009); conditions: MCC and control cell lines, CellTiter-Glo viability, 72 h; series mostly up to 46 µM
Summary of the method: (§2)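 After compound transfer in DMSO, plates were kept 72 hr at 37 degree celsius. Luminescent ATP signal from CellTiter-Glo served as viability measure, normalized against DMSO and no-cell controls.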

MCC-26 = assay: as above; conditions: MCC and control cell lines, CellTiter-Glo viability, 72 h; series mostly up to 46 µM
Summary of the method: as §2

MKL-1 = assay: as above; conditions: MCC and control cell lines, CellTiter-Glo viability, 72 h; series mostly up to 46 µM
Summary of the method: as §2

MKL-2 = assay: as above; conditions: MCC and control cell lines, CellTiter-Glo viability, 72 h; series mostly up to 46 µM
Summary of the method: as §2

UISO = assay: as above; conditions: MCC and control cell lines, CellTiter-Glo viability, 72 h; series mostly up to 46 µM
Summary of the method: as §2

NIH3T3 [2] = assay: as above; conditions: MCC and control cell lines, CellTiter-Glo viability, 72 h; at 44.8 µM (top of the series) unless noted
Summary of the method: as §2
Further: nearly all actives have a fitted effect of over 60% in size.
Potency means the concentration at half of the fitted maximal effect.

| SMILES | Potency (KB-3-1) | max response (NIH3T3 [1]) [%] | Potency (MCC-13) | Potency (MCC-26) | Potency (MKL-1) | Potency (MKL-2) | Potency (UISO) | max response (KB-3-1) [%] | Potency (NIH3T3 [1]) | outcome (NIH3T3 [1]) | outcome (NIH3T3 [2]) | outcome (KB-3-1) |
| --- | --- | --- | --- | --- | --- | --- | --- | --- | --- | --- | --- | --- |
| Cc1c2oc3c(C)ccc(C(=O)NC4C(=O)NC(C(C)C)C(=O)N5CCCC5C(=O)N(C)CC(=O)N(C)C(C(C)C)C(=O)OC4C)c3nc-2c(C(=O)NC2C(=O)NC(C(C)C)C(=O)N3CCCC3C(=O)N(C)CC(=O)N(C)C(C(C)C)C(=O)OC2C)c(N)c1=O (stereo not given) (I: TVP[Sar][NMeV] / II: TVP[Sar][NMeV]; ester I:1-I:C, II:1-II:C; linker I:N-II:N via Actinocin(9to1); configuration not given here) | 0.0662 nM (active) | -100 | inactive | inactive | inactive | inactive | inactive | – | – | – | – | – |
| C[C@@H]1CC[C@@]2(OC1)OC1CC3C4CC=C5CC(O)CCC5(C)C4CCC3(C)C1[C@@H]2C (stereo not given in full) | – | -12.1 | inactive | inactive | inactive | inactive | inactive | -6.71 | – | – | – | – |
| C#C[C@]1(O)CC[C@@H]2[C@@H]3CCC4=CC(=O)CC[C@@H]4[C@H]3CC[C@@]21CC | – | -8.04 | inactive | inactive | inactive | inactive | inactive | -5.98 | – | – | – | – |
| CC(C)OC(=O)[C@H](C)N[P@](=O)(OC[C@H]1O[C@@H](n2ccc(=O)[nH]c2=O)[C@](C)(F)[C@H]1O)Oc1ccccc1 | – | -9.86 | inactive | inactive | inactive | inactive | inactive | 1.17 | – | – | – | – |
| N#CNC(=NCCCCCCOc1ccc(Cl)cc1)Nc1ccncc1 | 3.7 nM (active) | – | 37.2 nM (active) | 14.8 nM (active) | 1.2 nM (active) | inactive | 5.9 nM (active) | – | 296 nM (active) | – | – | – |
| N[C@H]1CN(c2c(F)cc3c(=O)c(C(=O)O)cn(C4C[C@@H]4F)c3c2Cl)CC12CC2 (stereo not given in full) | – | – | inactive | inactive | inactive | inactive | inactive | -14.1 | – | inactive | inactive | – |
| CON=C(C(=O)N[C@@H]1C(=O)N2C(C(=O)O)=C(Cn3ccc(=N)n3CCO)CS[C@H]12)c1csc(N)n1 | – | 1.39 | inactive | inactive | inactive | inactive | inactive | – | – | – | – | inactive |
| C[C@H](NC(=O)[C@@H](O)c1cc(F)cc(F)c1)C(=O)N[C@@H]1C(=O)N(C)c2ccccc2-c2ccccc21 | – | -4.85 | inactive | inactive | inactive | inactive | inactive | -9.73 | – | – | – | – |
| CC(=O)[C@]1(O)Cc2c(O)c3c(c(O)c2[C@@H](O[C@H]2C[C@H](N)[C@@H](O)[C@H](C)O2)C1)C(=O)c1ccccc1C3=O | 469 nM (active) | – | 662 nM (active) | 1320 nM (active) | 148 nM (active) | 105 nM (active) | 590 nM (active) | – | 264 nM (active) | – | – | – |
| CCC[C@H]1C[C@H](C(=O)N[C@@H]([C@@H]2O[C@@H](SC)[C@@H](O)[C@@H](O)[C@@H]2O)[C@H](C)Cl)N(C)C1 | – | -6.56 | inactive | inactive | inactive | inactive | inactive | 0.31 | – | – | – | – |
| O=C(O)C=Cc1ccc(Cn2ccnc2)cc1 | – | -0.597 | inactive | inactive | inactive | inactive | inactive | – | – | – | – | inactive |
| O=[N+]([O-])c1cn2c(n1)OC[C@@H](OCc1ccc(OC(F)(F)F)cc1)C2 | – | -7.72 | inactive | inactive | inactive | inactive | inactive | -6.53 | – | – | – | – |
| COC1=C(OC)C(=O)C(CC=C(C)CCC=C(C)CCC=C(C)CCC=C(C)CCC=C(C)CCC=C(C)CCC=C(C)CCC=C(C)CCC=C(C)CCC=C(C)C)=C(C)C1=O | – | 4.96 | inactive | inactive | inactive | inactive | inactive | -1.17 | – | – | – | – |
| CN[C@H]1[C@@H](O)[C@@H]2O[C@@H]3O[C@H](C)CC(=O)[C@]3(O)O[C@@H]2[C@@H](NC)[C@H]1O | – | 4.68 | inactive | inactive | 166 nM (active) | 2960 nM (active) | 3720 nM (active) | – | – | – | – | inactive |
| CC(O)(C#Cc1ccc2c(c1)N(c1nc(N)ncc1Cl)CC2)c1nccs1 (stereo not given) | – | -24.2 | inactive | inactive | inactive | inactive | inactive | -15.7 | – | – | – | – |
| CC(C)(O)CC[C@@H](O)[C@](C)(O)[C@H]1CC[C@@]2(O)C3=CC(=O)[C@@H]4C[C@@H](O)[C@@H](O)C[C@]4(C)[C@@H]3CC[C@]12C | – | 0.822 | inactive | inactive | inactive | inactive | inactive | -6.66 | – | – | – | – |
| COc1cccc2c1C(=O)c1c(O)c3c(c(O)c1C2=O)C[C@@](O)(C(C)=O)C[C@H]3O[C@H]1C[C@H](N)[C@H](O)[C@H](C)O1 | 235 nM (active) | – | 590 nM (active) | 372 nM (active) | 33.2 nM (active) | 23.5 nM (active) | 46.9 nM (active) | – | 209 nM (active) | – | – | – |
